A number with no mark means an inactive call. Calls of active or inactive are those of the source. Unless noted, no stated cut-off is given here; in the data, active means inhibition above about 42%; inactive means the rest.
Legend:
[1] = StAR promoter reporter inhibitors, counter-screen for LRH-1 inverse agonist project, cell-based, luminescence, high throughput (AID 651611; in the data active means inhibition above about 28%); details: StAR promoter luciferase reporter counterscreen, at 3.6 µM, hits give high values
[2] = target: Nuclear receptor subfamily 5 group A member 2 (Homo sapiens) (UniProt O00482); assay: LRH-1 (NR5A2) inverse agonists, retest, confirmation, cell-based, luminescence (AID 651613); details: cell-based LRH-1 luciferase reporter, inverse agonism; at 3.6 µM; hits give high values;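 further: HEK293T cells co-transfected with LRH-1 and StAR promoter luciferase reporter; 0% = vehicle wells and 100% = parental cells lacking receptor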
[3] = target: Steroidogenic factor 1 (Homo sapiens) (UniProt Q13285); assay: SF1 (NR5A1) inverse agonists, counter-screen for LRH-1 inverse agonist project, cell-based, luminescence, high throughput (AID 651614; in the data active means inhibition above about 44%;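 further: cells cotransfected with StAR promoter reporter and SF1 expression vector; 0% = vehicle on cells with receptor and 100% = vehicle on cells lacking receptor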); details: cell-based SF1 luciferase reporter, at 3.6 µM, hits give high values
[4] = VP16 transactivation reporter inhibitors, counter-screen for LRH-1 inverse agonist project, cell-based, luminescence, high throughput (AID 651615; in the data active means inhibition above about 33%); details: Gal4-VP16 luciferase reporter cells, at 3.6 µM, hits give high values

Chain of Nuclear receptor subfamily 5 group A member 2 (Homo sapiens) (O00482 whole entry, looked up): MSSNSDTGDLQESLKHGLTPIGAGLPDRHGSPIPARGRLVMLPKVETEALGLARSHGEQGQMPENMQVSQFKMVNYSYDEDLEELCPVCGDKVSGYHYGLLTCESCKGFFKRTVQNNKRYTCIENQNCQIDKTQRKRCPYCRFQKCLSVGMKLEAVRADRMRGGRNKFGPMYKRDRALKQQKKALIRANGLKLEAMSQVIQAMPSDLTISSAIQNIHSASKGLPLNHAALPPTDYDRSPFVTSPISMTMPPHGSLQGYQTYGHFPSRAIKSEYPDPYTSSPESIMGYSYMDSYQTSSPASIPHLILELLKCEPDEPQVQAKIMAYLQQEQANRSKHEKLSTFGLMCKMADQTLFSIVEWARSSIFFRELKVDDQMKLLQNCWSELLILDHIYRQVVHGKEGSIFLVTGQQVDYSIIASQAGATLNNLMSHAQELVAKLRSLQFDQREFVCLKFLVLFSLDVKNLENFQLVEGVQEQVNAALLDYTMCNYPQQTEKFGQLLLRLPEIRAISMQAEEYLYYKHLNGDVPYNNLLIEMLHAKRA
Chain of Steroidogenic factor 1 (Homo sapiens) (Q13285 whole entry, looked up, the tested form may be a part): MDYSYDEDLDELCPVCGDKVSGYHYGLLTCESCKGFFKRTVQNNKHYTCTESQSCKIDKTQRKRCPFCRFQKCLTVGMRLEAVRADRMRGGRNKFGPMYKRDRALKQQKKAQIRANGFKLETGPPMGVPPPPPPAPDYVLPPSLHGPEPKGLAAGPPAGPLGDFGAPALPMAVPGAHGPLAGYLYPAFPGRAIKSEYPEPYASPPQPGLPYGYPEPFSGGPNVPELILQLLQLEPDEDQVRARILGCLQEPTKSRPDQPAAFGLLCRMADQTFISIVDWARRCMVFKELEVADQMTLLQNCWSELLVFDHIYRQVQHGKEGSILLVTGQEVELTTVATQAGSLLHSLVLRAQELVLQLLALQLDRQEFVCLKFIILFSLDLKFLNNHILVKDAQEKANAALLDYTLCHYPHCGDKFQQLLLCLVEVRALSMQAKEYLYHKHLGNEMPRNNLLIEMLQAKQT

SMILES | inhibition [1] | inhibition [2] | inhibition [3] | inhibition [4]
COC(=O)c1ccc(NC(=O)CSc2ccc(-c3ccccn3)nn2)cc1 | -13.3% | 52.9% (active) | 41.7% | -18%
Cc1ccc(N2CC(C(=O)Nc3nc4ccc(S(C)(=O)=O)cc4s3)CC2=O)cc1C (stereo not drawn) | 11.2% | 44.6% (active) | 34.7% | -2.05%
Cc1cc2ncn(/N=C/c3ccc([N+](=O)[O-])o3)c2cc1C | 17.6% | 69.1% (active) | 68.2% (active) | -19.6%
CS(=O)(=O)N1CCN(c2ccccc2NC(=O)c2ccc([N+](=O)[O-])o2)CC1 | 11.6% | 57.4% (active) | 55.3% (active) | -20.1%
COc1ccc(CCNC(=O)CSc2nc3[nH]ncc3c(=O)n2-c2ccccc2Br)cc1OC | 5.86% | 57.3% (active) | 43.1% (active) | -2.5%
CCOc1ccc(NC(=O)CSc2nc3c(c(=O)n2-c2ccccc2OC)SCC3)cc1 | 8.34% | 63.1% (active) | 58.7% (active) | -10.6%
N#Cc1c2ccc([N+](=O)[O-])cc2[n+]([O-])n1-c1ccccc1 | 58.2% (active) | 81.5% (active) | 75.4% (active) | -21.2%
S=C1Cc2ccccc2N1 | 56% (active) | 85.9% (active) | 79.5% (active) | 53.3% (active)
CC(=O)c1ccc(-c2cnc3c(NC=O)cc(-c4ccc(S(C)(=O)=O)cc4)cn23)cc1 | 31.7% (active) | 74.8% (active) | 70.3% (active) | -0.51%
CC(=O)Nc1ccc2nc(NC(=O)c3ccc([N+](=O)[O-])o3)sc2c1 | 1.53% | 53.5% (active) | 55.8% (active) | -32.4%
CC(=O)Nc1ccc(NC(=O)COC(=O)c2cc(S(=O)(=O)N3CCCC3)ccc2O)cc1 | 21% | 58.9% (active) | 61.4% (active) | -14.8%
C/C(=N\N=C(N)N)c1cc(Cl)ccc1Cl | 26.9% | 102% (active) | 30.1% | 75.8% (active)
COc1ccc(N2CCN(C(=O)C3CCC(Cn4c(=S)[nH]c5ccccc5c4=O)CC3)CC2)cc1 (stereo not drawn) | 9.08% | 36.1% | 39.2% | 26.8%
CCOc1ccc(NC(=O)Cn2nc(-c3ccccc3Cl)n(CC)c2=S)cc1 | 1.73% | 60.4% (active) | 54.6% (active) | 2.74%
Cc1ccc2[nH]c(C)c(/C=C/c3cc[n+](C)cc3)c2c1 | 39.2% (active) | 77.4% (active) | 67.3% (active) | 67.8% (active)
O=C(CSc1nc(=O)n2cc(Cl)ccc2n1)Nc1ccc2c(c1)OCCO2 | 3.01% | 47.8% (active) | 44.1% (active) | -4.83%
Cc1cc2ccccn2c1C(=O)c1ccc([N+](=O)[O-])o1 | 41% (active) | 68.3% (active) | 62.2% (active) | -0.71%
O=C(CC1C(=O)NCCN1C(=S)Nc1ccccc1)Nc1ccc2c(c1)OCCO2 (stereo not drawn) | 10.3% | 53.8% (active) | 63.2% (active) | -25.2%
CCc1ccccc1NC(=O)CSc1nc2n[nH]c(C)c2c(=N)n1-c1cccc(OC)c1 | 16.7% | 38.2% | 19.4% | -17.4%
CCOc1ccc(OCCC(=O)OCC(=O)Nc2ccc3c(c2)OCCO3)cc1 | -6.27% | 41.5% (active) | 37.1% | -6.23%
Cc1nc2cc(N3CCCCC3)c(NC(=O)c3cccnc3)cc2c(=O)n1Cc1ccccc1 | 10.7% | 57.6% (active) | 57.2% (active) | -17%
Nc1cccc(OCCCCCOc2cccc(N)c2)c1 | -18.2% | 41.7% (active) | 54% (active) | -5%
CC(/C=C(\NC(=O)c1ccccc1)C(=O)N=Nc1c(O)[nH]c2ccc(C)cc12)=C\c1ccccc1 | 34.2% (active) | 31.7% | 30.2% | 14.1%
CCOC(=O)c1ccc(NC(=O)CSc2nnc(COc3ccccc3OC)n2C)cc1 | -2.53% | 40.4% | 35.7% | -6.59%
CCc1cc(=O)oc2c(C)c(OCC(=O)NCCN3CCOCC3)ccc12 | -3.34% | 48.5% (active) | 30.7% | -8.24%
CCc1ccccc1NC(=O)CSc1nnc([C@@H](NC(=O)OC(C)(C)C)C(C)CC)o1 (stereo partly drawn) | -3.97% | 39.5% | 30.1% | 4.95%

SMILES | inhibition [1] | inhibition [2] | inhibition [3] | inhibition [4]
COCc1cc(C)n(CC(=O)Nc2ccc(N3CCOCC3)c(Cl)c2)c(=O)c1C#N | -4.28% | 40.5% | 40.9% | 6.57%
CSc1ccc(COC(=O)c2cc([N+](=O)[O-])ccc2N2CCOCC2)cc1 | 61.7% (active) | 57.5% (active) | 65.8% (active) | 36.6% (active)
CCCN(CC(=O)Nc1ccc(C(C)=O)cc1)CC(=O)Nc1ccccc1C | 1.27% | 62.4% (active) | 56% (active) | 9.79%
COC(=O)c1ccc(N2CCCCC2)c(NC(=O)c2ccco2)c1 | 9.72% | 55.3% (active) | 61.5% (active) | 4.64%
CC(=O)Nc1ncc(Cc2cc(Cl)ccc2Cl)s1 | 11.1% | 50.2% (active) | 46.7% (active) | 2.54%
COc1cc(C(=O)Nc2ccccc2C2COC(=O)C2=N)cc(OC)c1OC (stereo not drawn) | 8.92% | 45.5% (active) | 45.2% (active) | -1.69%
Nc1cccc2nc3ccccc3cc12 | 21.7% | 104% (active) | 55.1% (active) | 92.2% (active)
Cc1ccc(-c2nn3c(C)nnc3s2)cc1NC(=O)c1ccco1 | 7.12% | 63.2% (active) | 60.7% (active) | -12.3%
COc1cc2nc(/C=C/c3cc(OC)c(OC)c(OC)c3)sc2cc1SC | 35.7% (active) | 45.1% (active) | 58.6% (active) | -2.8%
CCOC(=O)C(C)Oc1cccc2c(=O)n(CC(=O)Nc3ccc4c(c3)OCCO4)ccc12 (stereo not drawn) | 5.33% | 58.5% (active) | 51.7% (active) | -1.21%
CCNc1nc(-c2sc(NC(=O)C(C)(C)C)nc2C)c(-n2cc(-c3ccccc3)nn2)s1 | 60.9% (active) | 27.6% | 41.4% | 35.7% (active)
C/C(=N\Nc1nc2ccccc2[nH]1)c1ccccn1 | 71.4% (active) | 83.1% (active) | 73.9% (active) | 2.13%
Cc1cccc(NC(=O)COC(=O)Cc2cccs2)c1C | 0.39% | 53.8% (active) | 46.9% (active) | 14.1%
CC(=O)N1CCc2c(sc(NC(=O)c3ccc([N+](=O)[O-])o3)c2C(N)=O)C1 | 19.9% | 65.2% (active) | 65.3% (active) | -14.1%
NC(=O)C1CCN(C(=O)COc2ccc3c4c(c(=O)oc3c2)CCCC4)CC1 | 12.7% | 59.3% (active) | 50.3% (active) | -6.57%
Cc1nn(Cc2ccc(Cl)cc2)c(C)c1NC(=O)c1ccc([N+](=O)[O-])cc1 | 36.1% (active) | 55.9% (active) | 50% (active) | -3.45%
CCOc1cc(/C=C2\C(=N)N3N=C(C)SC3=NC2=O)ccc1OCCOc1cccc(OC)c1 | 10% | 39.7% | 40.2% | 6.87%
CC1(C)CC(=O)C=C(c2cccs2)C1 | 0.35% | 47.2% (active) | 57.8% (active) | 6.36%
CC(=O)c1ccc(NC(=S)Nc2cccc3cnccc23)cc1 | 3.88% | 5.22% | 4.69% | 7.24%
Cc1ccccc1-c1nnc(SCC(=O)Nc2cccc(C)c2C)o1 | -7.62% | 24.8% | 26.9% | -3.77%
O=C(Cc1ccc(S(=O)(=O)N2CCCC2)s1)Nc1cccc([N+](=O)[O-])c1 | 7.13% | 51.3% (active) | 46.5% (active) | 1.81%
O=C(Nc1ccc(N2CCN(C(=O)c3cccs3)CC2)cc1)c1ccc([N+](=O)[O-])o1 | 43.4% (active) | 67.3% (active) | 70.4% (active) | 7.47%
O=C1CC(c2ccc3c(c2)OCCO3)Oc2ccc([N+](=O)[O-])cc21 (stereo not drawn) | 14.5% | -49.9% | -37% | -35.3%
Cc1ccc(CNC(=O)c2ccc([N+](=O)[O-])o2)cc1 | 16.4% | 57% (active) | 60.8% (active) | -5.02%
CCc1cc(=O)oc2c(C)c(OCC(=O)NCCCN3CCOCC3)ccc12 | 3.94% | 48.7% (active) | 42.6% | 2.03%
Clc1ccccc1-c1nnc2sc(-c3ccncc3)nn12 | 15.3% | 52.6% (active) | 50.9% (active) | 3.81%
